From PubChem BioAssay
ATXN2 expr inh – inhibitors of ATXN2 expression; HEK-293 ATXN2-luciferase reporter, luminescence, 24 h; Potency, µM (doses to about 57 µM), hits mostly inhibitors; 360,000 tested, 0.72% active; further: nearly all actives have a fitted effect of over 55% in size
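ATXN2-luciferase reporter cells (luciferase flanked by upstream and downstream ATXN2 gene portions) were treated 24 h at 37 °C with compounds at up to 57 uM. SteadyGlo luminescence gave expression; GF-AFC fluorescence gave viability.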
KB-V1 cytotox – KB-V1 MDR subline cytotoxicity; KB-V1 MDR cells viability, CellTiter-Glo, 72 h; 400,000 tested, 3.4% active; Potency, µM (highest dose often 46.1 µM), most hits filed as cytotoxic; further: nearly all actives have a fitted effect of over 60% in size
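Cytotoxicity toward P-gp-expressing KB-V1 cells was determined as loss of CellTiter-Glo luminescence after 72 h at 37 degrees C. Compounds were tested in quantitative HTS format across a concentration range, with curves fitted to normalized data.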
S2 tox – cell viability loss in ATXN counter-screen. Potency, µM (series often up to 56.7 µM), most hits filed as cytotoxic. S2 cells (HEK-293 line with an ATXN2-luciferase reporter) viability, CellTiter-Fluor protease fluorescence, 24 h. 400,000 tested, 0.49% active; further: nearly all actives have a fitted effect of over 40% in size
TGFb SMAD3 inh – blocks TGF-b signaling; HepG2 CAGA-GFP TGF-b/SMAD3 reporter, GFP fluorescence, 18 h; TGF-beta stimulated, 500 pg/mL final; Potency, µM (top dose mostly 46.1 µM), usual class: inhibitors; 410,000 tested, 1.2% active; further: nearly all actives have a fitted effect of over 65% in size
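Smad-responsive CAGA-GFP expression was quantified in HEPG2 cells exposed to compounds and 500 pg/mL final TGF-beta for 18 h at 37 degrees C; unstimulated wells defined full inhibition.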
KB-3-1 tox – kills parental KB-3-1 adenocarcinoma cells. 400,000 tested, 1.4% active. Potency, µM (titrated, usually from 46.1 µM), hits mostly cytotoxic. AID 1347075. KB-3-1 viability, CellTiter-Glo ATP luminescence, 72 h; further: nearly all actives have a fitted effect of over 60% in size
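Cytotoxicity measured as CellTiter-Glo luminescence after 72 h at 37 C. Compound titrations were pinned onto drug-naive KB-3-1 parental adenocarcinoma cells grown in DMEM with 10% FBS, and normalized data fitted to concentration-response curves.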
HepG2 tox – counter-screen for TGF-b inhibitors: cytotoxicity in HepG2 cells. HepG2 CAGA-GFP viability, ATP luminescence, 18 h. Potency, µM (highest dose often 46.1 µM), actives largely listed as cytotoxic. 410,000 tested, 0.76% active
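HepG2 CAGA-GFP cells (1000/well, DMEM with 1% FBS) received compound, then TGF-beta at 500 pg/mL final, and were incubated 18 hours at 37 degrees C. Viability was read by CellTiter-Glo luminescence. Media-only wells were set as complete cell-killing and DMSO as no toxicity.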
Hits are given with their value. Only some compounds are listed: those with a hit (about 5.9% of all), similar ones and a draw of the others. The call rests on the fitted dose curve; in most records, active means well fitted curve in the direction sought with a large enough effect; inconclusive means small, poorly fitted or top-dose-only effect, or another doubt; inactive means no such curve, though single readings can be large; an effect the other way counts as inactive or inconclusive.

`O=C(CSc1ccc(Cl)cc1)Nc1cccc(-c2nc3ncccc3o2)c1` gave ATXN2 expr inh inactive, KB-V1 cytotox 15µM, S2 tox inactive, TGFb SMAD3 inh inactive, KB-3-1 tox inconclusive and HepG2 tox inactive.
CCc1ccc(-n2nc3ccc(NC(=O)c4ccc(C#N)cc4F)cc3n2)cc1 was read as ATXN2 expr inh inactive, KB-V1 cytotox inactive, S2 tox inactive, TGFb SMAD3 inh inactive, KB-3-1 tox inactive and HepG2 tox inactive.
`CCc1cccc(C)c1NC(=O)CSc1nnc(CC)n2c1cc1occc12` gave KB-V1 cytotox inactive, TGFb SMAD3 inh 7.9µM, KB-3-1 tox inactive and HepG2 tox inactive.
`CC(O)(c1ccccc1)c1nc(-c2ccc3c(c2)OCO3)cs1` (stereo not given) gave ATXN2 expr inh inactive, KB-V1 cytotox inactive, S2 tox inactive, TGFb SMAD3 inh inactive, KB-3-1 tox inconclusive and HepG2 tox inactive.
`CCOC(=O)[C@]12CCCC=C1N(Cc1ccc(Cl)cc1Cl)C(=O)[C@H](CC(=O)NCCc1ccccc1OC)C2` gave ATXN2 expr inh inactive, KB-V1 cytotox inconclusive, S2 tox inconclusive and KB-3-1 tox inconclusive.
`O=C(O)CCSc1ncnc2sc(-c3ccccc3)cc12` gave ATXN2 expr inh 2µM, KB-V1 cytotox inactive, S2 tox inactive, TGFb SMAD3 inh inactive, KB-3-1 tox inactive and HepG2 tox inactive.
CCN1/C(=C/c2cc[n+](C)cc2)C=Cc2cc(C)ccc21 was read as ATXN2 expr inh inconclusive, KB-V1 cytotox inactive, TGFb SMAD3 inh inconclusive, KB-3-1 tox 2.9µM and HepG2 tox inactive.
For Cn1cccc1C1C=C(c2ccc(C(C)(C)C)cc2)Nc2ncnn21 (stereo not given) the results were ATXN2 expr inh inactive, KB-V1 cytotox 16.4µM, TGFb SMAD3 inh inactive, KB-3-1 tox inconclusive and HepG2 tox inactive.
For CCCCC(=O)NC(=S)Nc1cccc(Cl)c1N1CCCCC1 the results were ATXN2 expr inh inactive, KB-V1 cytotox 21µM, S2 tox inactive, TGFb SMAD3 inh inconclusive, KB-3-1 tox inactive and HepG2 tox inactive.
Screening CCCc1cc(=O)[nH]c(Nc2ccc(C)c(O)c2)n1 returned ATXN2 expr inh inactive, KB-V1 cytotox inactive, S2 tox inactive, TGFb SMAD3 inh inactive, KB-3-1 tox inactive and HepG2 tox inactive.
Screening CCOC(=O)c1oc2ccccc2c1NC(=O)Cc1cccs1 returned ATXN2 expr inh inactive, KB-V1 cytotox 15µM, S2 tox inactive, TGFb SMAD3 inh inactive, KB-3-1 tox inactive and HepG2 tox inactive.
For O=C(CCl)Nc1cc(S(=O)(=O)N2CCCCCC2)ccc1Cl the results were ATXN2 expr inh inconclusive, KB-V1 cytotox 11.6µM, S2 tox 17.8µM, TGFb SMAD3 inh inactive, KB-3-1 tox 13µM and HepG2 tox inactive.
For COc1ccc(CCN2C(=O)c3[nH]nc(-c4ccccc4O)c3C2c2ccc(O)c(OC)c2)cc1 (stereo not given) the results were KB-V1 cytotox inactive, TGFb SMAD3 inh inconclusive, KB-3-1 tox inactive and HepG2 tox inactive.
Screening CC(C)Oc1ccc(CNC(=O)Cn2ncn3nc(-c4cccs4)cc3c2=O)cc1 returned ATXN2 expr inh inactive, KB-V1 cytotox inactive, S2 tox inactive, TGFb SMAD3 inh inactive, KB-3-1 tox inactive and HepG2 tox inactive.
CCCCNC(=O)C[C@@H]1C[C@@]2(C(=O)OCC)CCCC=C2N(CCc2ccc(OC)c(OC)c2)C1=O was read as KB-V1 cytotox inconclusive and KB-3-1 tox inactive.
Screening COc1ccc(C(=O)N2CCCc3ccccc32)cc1Br returned ATXN2 expr inh inactive, KB-V1 cytotox inconclusive, S2 tox 0.224µM, TGFb SMAD3 inh inactive, KB-3-1 tox inactive and HepG2 tox inactive.
CCc1nc2ccc(C(=O)NCc3ccccc3OC)cn2c1N(CC)Cc1cccc(Br)c1 was read as ATXN2 expr inh inactive, KB-V1 cytotox 16µM, S2 tox inconclusive, TGFb SMAD3 inh inconclusive, KB-3-1 tox inconclusive and HepG2 tox inactive.
For CCC(C)(C)C1CCC2(CC1)NC(=O)N(CC(=O)NCCc1c[nH]c3ccccc13)C2=O (stereo not given) the results were ATXN2 expr inh inactive, KB-V1 cytotox 20.6µM, S2 tox inactive, TGFb SMAD3 inh inactive, KB-3-1 tox inconclusive and HepG2 tox inactive.
CCOC(=O)CNS(=O)(=O)c1cc(-c2n[nH]c(=O)c3ccccc23)ccc1C was read as ATXN2 expr inh inactive, KB-V1 cytotox inactive, S2 tox inconclusive, TGFb SMAD3 inh inactive, KB-3-1 tox inactive and HepG2 tox inactive.
Screening CCOc1cccc(-c2nnc3sc(-c4cccs4)nn23)c1 returned ATXN2 expr inh inactive, KB-V1 cytotox 5.2µM, S2 tox inactive, TGFb SMAD3 inh inactive, KB-3-1 tox inactive and HepG2 tox inactive.
Cc1ccc(-c2nc3sc(CCNC(=O)c4ccc(Br)o4)c(C)n3n2)cc1 was read as ATXN2 expr inh inconclusive, KB-V1 cytotox inactive, TGFb SMAD3 inh 18µM, KB-3-1 tox inactive and HepG2 tox inactive.
For Cc1cnc(NC(=O)CC(C)c2ccccc2)s1 (stereo not given) the results were ATXN2 expr inh inactive, KB-V1 cytotox inconclusive, S2 tox inactive, TGFb SMAD3 inh inactive, KB-3-1 tox 20.6µM and HepG2 tox inactive.
For Cc1ccc(Nc2nnc(-c3ccc(C)c(S(N)(=O)=O)c3)c3ccccc23)cc1 the results were ATXN2 expr inh inactive, KB-V1 cytotox inactive, S2 tox inactive, TGFb SMAD3 inh 10µM, KB-3-1 tox inactive and HepG2 tox inactive.
COc1ccc(-c2nc(N3CCOCC3)nc3n[nH]c(N)c23)cc1 was read as ATXN2 expr inh inactive, KB-V1 cytotox inactive, S2 tox inactive, TGFb SMAD3 inh 11µM, KB-3-1 tox inactive and HepG2 tox inactive.
For COc1cccc(CNc2cc(CSc3ccc(Cl)cc3)nc(C)n2)c1 the results were ATXN2 expr inh inactive, KB-V1 cytotox inactive, S2 tox inactive, TGFb SMAD3 inh inconclusive, KB-3-1 tox inconclusive and HepG2 tox inactive.
`CC(=O)Nc1ccc(CN(C)c2c(C)nc3ccc(C(=O)N(C)Cc4ccco4)cn23)cc1` gave ATXN2 expr inh inactive, KB-V1 cytotox inactive, S2 tox inactive, TGFb SMAD3 inh inactive, KB-3-1 tox inactive and HepG2 tox inactive.
For Cc1ccc(CNc2ccc(S(=O)(=O)N3CCOCC3)cc2[N+](=O)[O-])cc1 the results were ATXN2 expr inh inactive, KB-V1 cytotox 5.2µM, S2 tox inactive, TGFb SMAD3 inh inactive, KB-3-1 tox inactive and HepG2 tox inactive.
Screening Cc1nc(NCCc2ccccc2F)c(C#N)c(C)c1[N+](=O)[O-] returned ATXN2 expr inh inactive, KB-V1 cytotox inconclusive, S2 tox inactive, TGFb SMAD3 inh inactive, KB-3-1 tox inactive and HepG2 tox inactive.
`COCCOC(=O)C1=C(C)Nc2ncnn2C1c1ccccc1` (stereo not given) gave ATXN2 expr inh inactive, KB-V1 cytotox inactive, S2 tox inactive, TGFb SMAD3 inh inactive, KB-3-1 tox inactive and HepG2 tox inactive.
